Potency data for 35 molecules are collected here from PubChem BioAssay (Tox21).

Inconclusive results are not listed. Entries that show only a call come without a potency. Calls of active or inactive are those of the source. Calls follow the shape of the dose curve; as a rule, active = well fitted curve in the direction sought with a large enough effect in the repeat runs; inconclusive = weak or mixed curves; inactive = no such curve, though single readings can be large; an effect the other way counts as inactive or inconclusive.
Potency is read from the fitted curve at half-maximal effect.

One test in a line: qHTS assay to identify small molecule antagonists of the thyroid receptor (TR) signaling pathway - cell viability counter screen (AID 743064). Also: nearly all actives have a fitted effect of over 50% in size. The conditions noted are these: GH3.TRE-Luc viability, CellTiter-Fluor, 24 h; series mostly up to 70.3 µM. The method, boiled down: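 In rat pituitary GH3.TRE-Luc reporter cells co-exposed to compound and 1 nM T3 for 23.5 h, cytotoxicity was assessed with CellTiter-Fluor in the same wells, read by fluorescence.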
`CCOC(=O)CP(=O)(OCC)OCC`: the Potency result was “inactive”.
Same read-out and setting: for `NC(=O)c1cc([N+](=O)[O-])cc([N+](=O)[O-])c1` the value was “inactive”.
On the same count and under the same terms, under `CC(=O)Nc1cc([As](=O)(O)O)ccc1O` stands “inactive”; under `O=C1OC(=O)C2C1C1(Cl)C(Cl)=C(Cl)C2(Cl)C1(Cl)Cl` (stereo unspecified), “inactive”; under `CCCCOP(=O)(O)OCCCC`, “inactive”.
On the same count and under the same terms, under `Oc1c(Cl)cccc1Cl` stands “inactive”; under `CC1(C)CON(Cc2ccccc2Cl)C1=O`, “inactive”.
Consider `CC1(C)C(=O)NC(=O)NC1=O`, for which the Potency entry was “inactive”.
The same measure, in the same setting: for `COC(=O)c1ccccc1S(=O)(=O)NC(=O)N(C)c1nc(C)nc(OC)n1` the value was “inactive”.
Still for that read-out and setting: for `Nc1c(Br)cc([N+](=O)[O-])cc1[N+](=O)[O-]` the value was 55.1 µM (active).
Consider `Fc1ccc(C2(Cn3cncn3)OC2c2ccccc2Cl)cc1` (stereo unspecified), for which the Potency entry was “inactive”.

The nature of a further test: qHTS assay to identify small molecule antagonists of the thyroid receptor (TR) signaling pathway (AID 743065). Also: nearly all actives have a fitted effect of over 55% in size. As to conditions: GH3.TRE-Luc, T3-stimulated luciferase inhibition, 23.5 h; series mostly up to 70.3 µM. The method in brief: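 GH3.TRE-Luc rat pituitary cells carrying two TR response elements driving luciferase were plated for 4 h, given compound plus 1 nM T3 (final), and incubated 23.5 h at 37 C. ONE-Glo luminescence measured reporter inhibition; CellTiter-Fluor fluorescence tracked cytotoxicity.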
On to `O=C(Cc1ccccc1)OCc1ccccc1`, for which the Potency result is “inactive”.
Still for that read-out and setting: under `ClC(Cl)Br` stands “inactive”; under `Nc1cc(Cl)ccc1O`, 59.1 µM (active).
Take `CC1CCCCC1NC(=O)Nc1ccccc1` (stereo unspecified): the Potency entry was “inactive”.
The same measure, in the same setting: for `CNC(=O)Oc1ccccc1C1OCCO1` the value was “inactive”.
Turning to `O=S(=O)(O)C(F)(F)C(F)(F)C(F)(F)C(F)(F)C(F)(F)C(F)(F)F`, the Potency result is “inactive”.
Same read-out and setting: under `CSc1ccc(C(=O)C(C)(C)N2CCOCC2)cc1` stands “inactive”; under `O=[N+]([O-])c1ccc2c3c(cccc13)CC2`, “inactive”; under `COP(=S)(OC)Oc1ccc(S(N)(=O)=O)cc1`, “inactive”.
`CCSC(=O)N(CC)C1CCCCC1`: the Potency result is “inactive”.
Still for that read-out and setting: under `c1coc(-c2nc3ccccc3[nH]2)c1` stands “inactive”; under `O=C1c2ccccc2C(=O)c2ccccc21`, “inactive”; under `CCCCOC(=O)[C@@H](C)Oc1ccc(Oc2ccc(C#N)cc2F)cc1`, “inactive”.
Same read-out and setting: for `O=C(O)C(Br)CBr` (stereo unspecified) the value was “inactive”; for `O=C(Nc1ccccc1)c1ccccc1I`, “inactive”.
Same read-out and setting: under `O=CNC(N1CCN(C(NC=O)C(Cl)(Cl)Cl)CC1)C(Cl)(Cl)Cl` (stereo unspecified) stands “inactive”; under `Cc1coc2c1CCC(C)C2` (stereo unspecified), “inactive”; under `CC1=C(C(=O)Nc2ccccc2)S(=O)(=O)CCO1`, 27.3 µM (active).
For the molecule `CC(Cl)(Cl)[N+](=O)[O-]`, the Potency result is “inactive”.
Regarding `CNC(=O)Oc1ccc(N(C)C)c(C)c1`, the Potency result was “inactive”.
The same measure, in the same setting: under `CCOP(=S)(OCC)Oc1ncn(-c2ccccc2)n1` stands “inactive”; under `CC(C)COP(=O)(OCC(C)C)OCC(C)C`, “inactive”.
Turning to `CCOC(=O)N(C)C(=O)CSP(=S)(OCC)OCC`, the Potency result was “inactive”.
The same measure, in the same setting: under `COc1cccc2c1cc([N+](=O)[O-])c1c(C(=O)O)cc3c(c12)OCO3` stands 2.73 µM (active); under `CCOC(=O)CP(=O)(OCC)OCC`, “inactive”; under `NC(=O)c1cc([N+](=O)[O-])cc([N+](=O)[O-])c1`, “inactive”.
On the same count and under the same terms, under `CC(=O)Nc1cc([As](=O)(O)O)ccc1O` stands “inactive”.
Still for that read-out and setting: for `O=C1OC(=O)C2C1C1(Cl)C(Cl)=C(Cl)C2(Cl)C1(Cl)Cl` (stereo unspecified) the value was “inactive”; for `CCCCOP(=O)(O)OCCCC`, “inactive”.
`Oc1c(Cl)cccc1Cl`: the Potency result is “inactive”.
The same measure, in the same setting: under `CC1(C)CON(Cc2ccccc2Cl)C1=O` stands “inactive”; under `CC1(C)C(=O)NC(=O)NC1=O`, “inactive”.
Same read-out and setting: for `COC(=O)c1ccccc1S(=O)(=O)NC(=O)N(C)c1nc(C)nc(OC)n1` the value was “inactive”; for `Nc1c(Br)cc([N+](=O)[O-])cc1[N+](=O)[O-]`, 61.8 µM (active).
The same measure, in the same setting: for `Fc1ccc(C2(Cn3cncn3)OC2c2ccccc2Cl)cc1` (stereo unspecified) the value was 30.6 µM (active).
